Inconclusive results are not listed. Activity calls are given as the source filed them. The call rests on the fitted dose curve; in most records, active means well fitted cell-killing curve with a large enough effect in the repeat runs (not every such curve was filed as active); inconclusive means weak or mixed curves, or effect the other way; inactive means no such curve, though single readings can be large or run the other way.
Assay: qHTS assay to identify small molecule antagonists of the farnesoid-X-receptor (FXR) signaling pathway - cell viability counter screen (AID 743221); further: nearly all actives have a fitted effect of over 50% in size
Settings: FXR-bla HEK293T viability, CellTiter-Glo luminescence, 16 h; series mostly up to 62.6 µM; activity change, negative = cytotoxicity: at the top concentration
Description: National Center for Advancing Translational Sciences [NCATS]
NIH Chemical Genomics Center [NCGC]
U.S. Environmental Protection Agency [EPA]
National Institutes of Environmental Health Sciences [NIEHS]
National Toxicology Program [NTP]
U.S. Food and Drug Administration [FDA]
The farnesoid-X-receptor (FXR), a nuclear hormone receptor, is highly expressed in liver, intestine, kidney and adrenal cortex. Natural ligands of FXR are the bile acids (Cholic acid, Chenodeoxy cholic acid etc). FXR is an important regulator of diverse metabolic pathways, including the bile acid homeostasis, lipid and glucose metabolisms. FXR regulates the expression of target genes by binding either as a monomer or as a heterodimer with the retinoid X receptor (RXR). Numerous studies have reported that FXR exerts protective function during cholestasis, diabetes, liver regeneration, and cancer. To identify compounds that inhibit FXR signaling, GeneBLAzer FXR-UAS-bla HEK 293T cell line (Invitrogen, Carlsbad, CA) containing a beta-lactamase reporter gene under the control of a UAS response element was used to screen the Tox21 10K compound library. The cytotoxicity of the Tox21 compound library against the FXR-bla cell line was tested in parallel by measuring the cell viability using CellTiter-Glo assay in the same wells.
Tox21 Assay Protocol Summary:
FXR-bla cells were dispensed at 5000 cells/5uL/well in 1536-well black wall/clear bottom plates using a Multidrop Combi (Thermo Fisher Scientific, Waltham, MA) dispenser. After the assay plates were incubated at 37 C and 5% CO2 for 5 h, 23 nL of compounds dissolved in DMSO, positive controls or DMSO only was transferred to the assay plate by a Pintool station (Kalypsys, San Diego, CA), followed by addition of 1 uL Chenodeoxycholic acid (50 uM, final concentration in the wells). The assay plates were incubated at 37C for 16 h. After 1 uL of LiveBLAzerTM B/G FRET substrate was added using a Bioraptr Flying Reagent Dispenser (FRD) workstation (Beckman Coulter, Indianapolis, IN), the plates were incubated at room temperature for 2 h, and fluorescence intensity was measured by an Envision plate reader (PerkinElmer, Shelton, CT). For cell viability readout that measures cytotoxicity, 4uL/well of CellTiter-Glo reagent was added into the assay plates using a Bioraptr FRD. After 30 min incubation at room temperature, the luminescence intensity in the plates was measured using a ViewLux plate reader (PerkinElmer).
On the % scale 0 is the no-effect control and ±100 the full control effect.

| SMILES | activity change, negative = cytotoxicity | Potency |
| --- | --- | --- |
| CCCc1cc(C(N)=S)ccn1 | 3.58% (inactive) |  |
| C[C@](N)(Cc1ccc(O)cc1)C(=O)O | -5.83% [at 5.95 µM] (inactive) |  |
| CCOC(C)(C)C | 2.01% [at 81.1 µM] (inactive) |  |
| O=c1[nH]c(=O)n([C@H]2C[C@H](O)[C@@H](CO)O2)cc1I | 1.14% (inactive) |  |
| Brc1c(NC2=NCCN2)ccc2nccnc12 | 0.0866% (inactive) |  |
| C=CCOCC(CC)(CO)COCC=C | -2.94% (inactive) |  |
| C[N+](C)(C)CCCCCC[N+](C)(C)C | -2.31% (inactive) |  |
| C/C=C(\C)C#N | -2.43% (inactive) |  |
| CC(C)CCCC(C)N (stereo not given) | -6.29% (inactive) |  |
| O=C(O)COc1nn(Cc2ccccc2)c2ccccc12 | 6.88% (inactive) |  |
| CC(C)=CCCC(C)CC(=O)O (stereo not given) | -19.9% (inactive) |  |
| COc1ccc2c(c1)c(CC(=O)OCC(=O)O)c(C)n2C(=O)c1ccc(Cl)cc1 | 2.17% (inactive) |  |
| CCOC(=O)Nc1ccc(NCc2ccc(F)cc2)nc1N | -2.54% (inactive) |  |
| CCCCOCCOCCOCCCC | 3.56% (inactive) |  |
| O=C(O)CN(CCOCCOCCN(CC(=O)O)CC(=O)O)CC(=O)O | -3.69% [at 0.55 µM] (inactive) |  |
| CCCCCCCCCCCC | 9.15% (inactive) |  |
| CCCCOCCOCCOCc1cc2c(cc1CCC)OCO2 |  | inactive |
| NCCc1cnc[nH]1 | 11.4% (inactive) |  |
| NS(=O)(=O)c1ccccc1Cl | -4.65% (inactive) |  |
| Cc1ccc(C#N)cc1 | 1.5% (inactive) |  |

| SMILES | activity change, negative = cytotoxicity | Potency |
| --- | --- | --- |
| CC(C)(C)c1nnc(NS(=O)(=O)c2ccccc2)s1 | 6.37% (inactive) |  |
| CC(C[N+](C)(C)C)OC(N)=O (stereo not given) | 1.16% (inactive) |  |
| CCCN1CCCC[C@H]1C(=O)Nc1c(C)cccc1C | 7.94% (inactive) |  |
| CCCN(CCC)CCc1cccc2c1CC(=O)N2 | 9.93% (inactive) |  |
| O=C1OC(=O)C2CCCCC12 (stereo not given) | -0.276% (inactive) |  |
| CCOC(=O)CCC(C)=O | -22.5% (inactive) |  |
| O=C(O)c1ccccc1OP(=O)(O)O | 1.51% (inactive) |  |
| COC(=O)[C@@H](N)Cc1ccc(O)c(O)c1 | 12.1% (inactive) |  |
| CN1CC(=O)NC1=N | 13.6% (inactive) |  |
| COC(=O)c1c(Cl)c(Cl)c(C(=O)OC)c(Cl)c1Cl |  | inactive |
| O=Cc1cccc([N+](=O)[O-])c1 | -2.66% (inactive) |  |
| CC(C)NC(=O)NC(C)C | -0.023% (inactive) |  |
| NS(=O)(=O)c1cc2c(cc1Cl)NC(C1CC3C=CC1C3)NS2(=O)=O (stereo not given) | -2.2% (inactive) |  |
| CCC(=O)OC(C)c1ccccc1 (stereo not given) | 12.5% (inactive) |  |
| O=C1CC2CC1C1CCCC21 (stereo not given) | 2.84% (inactive) |  |
| Cc1ccc(=O)n(-c2ccccc2)c1 | 11.7% (inactive) |  |
| CCCCCCOC(=O)CCCCC(=O)OCCCCCC | 10.1% (inactive) |  |
| Cc1cc(O)cc2c1O[C@](C)(CCC[C@H](C)CCC[C@H](C)CCCC(C)C)CC2 | 5.69% (inactive) |  |
| Nc1c2c(nc3ccccc13)CCCC2O (stereo not given) | 8.4% (inactive) |  |
| c1cnc(N2CCN(Cc3ccc4c(c3)OCO4)CC2)nc1 | 0.822% (inactive) |  |
